Reference: PubChem BioAssay AID1851 (National Center for Advancing Translational Sciences (NCATS), 2009)
The whole screen tested about 16,000 compounds, of which about 5,100 (32%) were called active. About 25% were inconclusive and are not listed. Some of the results follow. A number with no mark means an inactive call. The call rests on the fitted dose curve; in most records, active means well fitted curve in the direction sought with a large enough effect; inconclusive means small, poorly fitted or top-dose-only effect, or effect the other way; inactive means no such curve, though single readings can be large or run the other way.

What follows are molecules tested against Cytochrome P450 3A4 (Homo sapiens) (UniProt P08684) (assay: Cytochrome panel assay with activity outcomes). Settings: recombinant CYP, pro-luciferin dealkylation, luminescence, p450-cyp3a4; series mostly up to 57.1 µM.
Chain of Cytochrome P450 3A4 (Homo sapiens) (P08684 whole entry, looked up): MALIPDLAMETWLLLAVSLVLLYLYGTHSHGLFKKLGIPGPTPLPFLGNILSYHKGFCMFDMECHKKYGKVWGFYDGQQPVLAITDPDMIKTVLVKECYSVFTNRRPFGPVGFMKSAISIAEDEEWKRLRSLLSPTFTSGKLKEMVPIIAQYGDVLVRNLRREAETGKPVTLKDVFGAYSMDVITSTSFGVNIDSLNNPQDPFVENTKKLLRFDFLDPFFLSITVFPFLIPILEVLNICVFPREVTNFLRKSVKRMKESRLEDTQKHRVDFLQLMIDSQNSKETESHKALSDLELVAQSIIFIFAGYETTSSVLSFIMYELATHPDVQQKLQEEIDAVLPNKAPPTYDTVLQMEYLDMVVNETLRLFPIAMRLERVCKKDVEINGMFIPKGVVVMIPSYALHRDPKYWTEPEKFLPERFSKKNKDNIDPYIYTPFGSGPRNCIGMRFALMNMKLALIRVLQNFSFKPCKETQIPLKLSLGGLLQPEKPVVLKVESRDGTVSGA
On the % scale 0 is the no-effect control and ±100 the full control effect.

**Q.** `CC(=O)N1CCc2cc(S(=O)(=O)CCC(=O)Nc3c(C)n(C)n(-c4ccccc4)c3=O)ccc21` was tested. Which AC50 did it give?
**A.** The AC50 was “inactive”.

**Q.** Which AC50 does the source give for `C/C(=N\NC(=O)c1[nH]c2c([N+](=O)[O-])cc(C)cc2c1-c1ccccc1)c1cccnc1` here?
**A.** Its AC50 is 1.12 µM (active).

**Q.** For `Cc1ccc(/S(C)=N/S(=O)(=O)c2ccc(C)cc2)cc1` (configuration not stated), which activity, negative = inhibition is on record?
**A.** Its activity, negative = inhibition is -0.155% [at 2.29 µM].

**Q.** How did the AC50 turn out when `CN(C)c1ccc(-c2ccc3ncnc(-n4ccnc4)c3c2)cc1` was run?
**A.** Its AC50 is 1 µM (active).

**Q.** Which AC50 does the source give for `CCc1ccccc1N1C(=O)c2cccc3c(N4CCOCC4)c([N+](=O)[O-])cc(c23)C1=O` here?
**A.** Its AC50 is “inactive”.

**Q.** `CC(C)(Oc1ccc(CCNC(=O)c2ccc(Cl)cc2)cc1)C(=O)O` was tested. Which AC50 did it give?
**A.** The AC50 was “inactive”.

**Q.** With `CCc1ccccc1NC(=O)C(C)n1nc([N+](=O)[O-])c(Br)c1C` (configuration not stated) as the molecule, how does the AC50 read?
**A.** Its AC50 is 25.1 µM (active).

**Q.** For `CS(=O)(=O)N1CCC2(CCCN(C(c3ccccc3)c3ccccc3)C2)CC1`, which AC50 is on record?
**A.** Its AC50 is 3.98 µM (active).

**Q.** With `CO[C@@H]1COC(=O)[C@H]2CCCN2C(=O)[C@@H](C)COC(=O)CCC[C@H]1C` as the molecule, how does the activity, negative = inhibition read?
**A.** The activity, negative = inhibition was -20.2% [at 11.4 µM].

**Q.** `O=C(c1ccc(COc2ccc(F)cc2)o1)n1cccn1` was tested. Which AC50 did it give?
**A.** The AC50 was “inactive”.

**Q.** `CC1CCC2(CC1)N=C(N)Nc1nc3ccccc3n12` (configuration not stated) was tested. Which AC50 did it give?
**A.** The AC50 was “inactive”.

**Q.** With `Oc1cc2c(cc1O)[C@H](c1ccccc1)CNCC2` as the molecule, how does the AC50 read?
**A.** The AC50 was “inactive”.

**Q.** How did the AC50 turn out when `Cc1ncc([N+](=O)[O-])n1CCO` was run?
**A.** The AC50 was “inactive”.

**Q.** `CCOC(=O)/C(C(N)=NCCCO)=C(/O)c1ccccc1` was tested. Which AC50 did it give?
**A.** The AC50 was “inactive”.

**Q.** How did the AC50 turn out when `COC(=O)[C@@]1(Cc2ccc(OC)cc2)[C@H]2c3cc(C(=O)N4CCCC4)n(Cc4nc5ccccc5[nH]4)c3C[C@H]2CN1C(=O)c1ccccc1` was run?
**A.** Its AC50 is 2 µM (active).

**Q.** `COc1ccc(C(=O)NNC(=O)CSc2nnc(COc3ccc4ccccc4c3)n2C)cc1` was tested. Which AC50 did it give?
**A.** The AC50 was 0.501 µM (active).

**Q.** With `O=C(O)CCN1C(=S)CSC1=S` as the molecule, how does the activity, negative = inhibition read?
**A.** The activity, negative = inhibition was -22% [at 11.4 µM].

**Q.** `COc1cccc(C(=O)Nc2ccc(-c3nnc(-c4ccco4)o3)cc2)c1` was tested. Which AC50 did it give?
**A.** Its AC50 is 4.47 µM (active).

**Q.** `Cc1scc2c1N(C(=O)CN1CCN(C)CC1)c1ccccc1NC2=O` was tested. Which AC50 did it give?
**A.** Its AC50 is “inactive”.

**Q.** How did the AC50 turn out when `CC(=O)COC(=O)CCc1nc2ccccc2[nH]c1=O` was run?
**A.** Its AC50 is “inactive”.

**Q.** How did the activity, negative = inhibition turn out when `COc1cccc(/C=N/n2c(=S)n(C)c3cc(C)c(C)cc32)c1OC` was run?
**A.** Its activity, negative = inhibition is -9.43% [at 2.29 µM].

**Q.** Which activity, negative = inhibition does the source give for `O=c1[nH][nH]c(=S)c(=O)[nH]1` here?
**A.** The activity, negative = inhibition was -14.1% [at 11.4 µM].

**Q.** Which activity, negative = inhibition does the source give for `CCCCCCCCC(=O)N/N=C/c1cccc(Br)c1` here?
**A.** The activity, negative = inhibition was -6.69% [at 11.4 µM].

**Q.** How did the AC50 turn out when `N=C(N)S[C@H]1c2ccccc2-c2cc([N+](=O)[O-])ccc21` was run?
**A.** The AC50 was 5.01 µM (active).

**Q.** `CCOC(=O)C(C)(C)[C@H](O)C(C)C` was tested. Which activity, negative = inhibition did it give?
**A.** The activity, negative = inhibition was 2.08% [at 11.4 µM].

**Q.** Which AC50 does the source give for `Cc1ccc(S(=O)(=O)c2nc(S(=O)(=O)c3ccc(C)cc3)c(NCc3ccco3)s2)cc1` here?
**A.** Its AC50 is 3.55 µM (active).

**Q.** For `COc1ccc(C(=O)NCC(=O)OCc2cccc(Br)c2)cc1`, which AC50 is on record?
**A.** Its AC50 is 7.94 µM (active).
